Screen size: about 2,300 compounds; about 1,000 (43%) were called active. So high a share suggests a set chosen from earlier hits. This is one part of the list. Entries with a potency or affinity are not part of this list. Values without a mark were called inactive. The rule behind the calls is not given here.
experiment: modified counter assay using GFP fluorescence, PhoP regulon inhibitor project, dose response (AID 1985); settings: S. Typhi, 4 h; series mostly up to 150 µM; inhibition: at the top concentration

Row | SMILES | inhibition [%]
1 | COCCN1CC(=O)N2C(c3cccc(OC)c3)c3[nH]c4ccccc4c3C[C@H]2C1=O (stereo partly specified) | 10.3
2 | Cc1ccc2c(c1)C1CN(C)CCC1N2C(=O)COc1ccccc1F (stereo unspecified) | 21.9
3 | c1ccc(CN2CCC(Nc3nc(-c4ccccc4)nc4ccccc34)CC2)cc1 | 32.4
4 | c1ccc(CN2CCC(N3CCN(Cc4ccc5c(c4)OCO5)CC3)CC2)cc1 | -25.1
5 | CCOC(=O)c1cc(-c2ccc(F)cc2)n(CCC(=O)NC2CCN(Cc3ccccc3)CC2)c1C | -13
6 | c1ccc(CN2CCC(Nc3nc(-c4cccs4)nc4ccccc34)CC2)cc1 | 17.1
7 | Cc1ccccc1C(=O)c1cccn1CC(=O)NCCC1=CCCCC1 | 13.5
8 | Cc1cc2ccccc2c(=O)n1CC(=O)NCCC1=CCCCC1 | 10.5
9 | Clc1ccc(OCc2nc(-c3ccc(Br)o3)no2)cc1 | -12.4
10 | CN1CCN(c2ccccc2NC(=O)c2cc3c(s2)-c2ccccc2OC3)CC1 | -16.3
11 | NCC/C=C1/c2ccccc2CSc2ccccc21 | -35.5
12 | c1ccc2c(Nc3nnc(-c4ccncc4)s3)cccc2c1 | 15.6
13 | O=C(Nc1ccc(N2CCOCC2)cc1)c1ccc(S(=O)(=O)NCc2ccco2)cc1 | 12
14 | CCc1cccc(NC(=O)CSC2=NS(=O)(=O)c3ccccc32)c1 | 37.1
15 | O=C(CNC(=O)Cn1ccc2ccccc2c1=O)NCCCN1CCCCCC1 | -3.62
16 | O=C1CCCN1CCC1CCN(C2CC(=O)N(c3ccc(Cl)cc3)C2=O)CC1 (stereo unspecified) | 3.09

Row | SMILES | inhibition [%]
17 | CC(NCC(O)COCCC12CC3CC(CC(C3)C1)C2)c1ccccc1 (stereo unspecified) | 3.19
18 | CS(=O)(=O)c1cnc2c(-c3ccsc3)cnn2c1N | -32.5
19 | O=C(CCSCc1ccccc1F)NCc1cccs1 | 0.85
20 | CC(OC(=O)Cc1coc2cc3c(cc12)CCC3)C(=O)NCc1ccc2c(c1)OCO2 (stereo unspecified) | -2.07
21 | COc1cc2[nH]c(=S)n(CC3CCCO3)c(=O)c2cc1OC (stereo unspecified) | -1.07
22 | Cc1ccc(NC2OC(CO)C(O)C(O)C2O)cc1 (stereo unspecified) | 6.18
23 | Cc1cn([C@H]2C[C@H](N=[N+]=[N-])[C@@H](CO)O2)c(=O)[nH]c1=O | -20.3
24 | O=C(COC(=O)CNC(=O)c1ccccc1)Nc1ccc(F)c([N+](=O)[O-])c1 | 4.84
25 | Cc1[nH]nc2c1C(c1ccc(-c3ccccc3C#N)o1)C(C#N)=C(N)O2 (stereo unspecified) | -8.42
26 | O=C(NCc1cccs1)C(=O)NCC(c1ccco1)N1CCN(c2ccc(F)cc2)CC1 (stereo unspecified) | 0.62
27 | CCCN(CCC)CC(=O)Nc1cccc2c1OCO2 | 4.86
28 | O=C(/C=C/c1ccccc1)NNC(=O)c1ccco1 | -23.5
29 | CC(=O)c1cccc(NC(=S)NNC(=O)c2ccco2)c1 | 1.31
30 | O=C(/C=C/c1ccco1)NC(=S)Nc1cccc(-c2nc3ccccc3o2)c1 | -12.6
31 | O=C(NC(=S)Nc1c(F)cc(F)cc1Br)c1ccc2c(c1)OCCO2 | -3.71

Reference: PubChem BioAssay AID1985 (Southern Research Specialized Biocontainment Screening …, 2009)
